Source: the supplement of paper PMC10681739

These sequences were tested against T1, ETS1 (UniProt P14921) (assay: TF binding intensity (PBM fluorescence), negative control probe (arbitrary fluorescence units); higher = stronger binding).
T1 sequence: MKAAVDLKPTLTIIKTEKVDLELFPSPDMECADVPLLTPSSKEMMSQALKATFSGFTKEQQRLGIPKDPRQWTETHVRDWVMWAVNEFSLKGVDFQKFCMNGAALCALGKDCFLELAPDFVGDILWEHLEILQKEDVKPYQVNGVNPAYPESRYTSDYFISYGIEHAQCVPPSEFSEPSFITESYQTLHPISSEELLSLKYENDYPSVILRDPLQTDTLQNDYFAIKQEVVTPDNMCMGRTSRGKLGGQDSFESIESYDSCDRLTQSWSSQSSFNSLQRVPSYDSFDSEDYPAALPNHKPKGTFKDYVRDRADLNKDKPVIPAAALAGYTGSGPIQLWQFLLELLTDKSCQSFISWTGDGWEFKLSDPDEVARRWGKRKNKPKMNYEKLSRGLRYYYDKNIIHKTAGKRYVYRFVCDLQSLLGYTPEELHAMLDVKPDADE
Experimental: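 gcPBM negative-control 36-bp genomic probes lacking TF binding sites. Each was incubated with recombinant human ETS1 or RUNX1 alone and detected by antibody fluorescence. Values are medians over replicate spots (4 spots for the ETS1-RUNX1 arrays, 3 for the ETS1-ETS1 array). The probes sit in constant array flanks that are not printed.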
With “GGCAAGCTTATATAGTTTGCTTCATAAAACTCTATT (protein concentration 10 nM)” the TF binding intensity was 119.
In the case of “CCGGGACCCCGCCCCCGATCCCCGCCTACCGGGGCC (protein concentration 10 nM)”, the TF binding intensity is reported as 209.
Work on “AAAGGCATGTAATGAACACTAAAACCCAAGAACCTG (protein concentration 10 nM)” yielded a TF binding intensity of 114.
In the case of “CTTGGTGTGTCTGAAGAAAGATCAGAAGGCTGGCAT (protein concentration 10 nM)”, the TF binding intensity is reported as 123.
Sequence “CCACGCTTTGCCAGCACTTTCCCCTGCCTCGTCTGT (protein concentration 10 nM)” has a TF binding intensity of 119.
“AGCGGGAGGGAGGCCAGGGAAGGCTGCTGGGGGTCG (protein concentration 10 nM)” showed a TF binding intensity of 142.
Work on “GGGGGTATAGGGGAGCAGTCCCATGTAGTAGTAGAA (protein concentration 10 nM)” yielded a TF binding intensity of 172.
“CTCCCTCTCTCCCTCCCTCCCTCCCTCCCTCCCTTC (protein concentration 10 nM)” was tested, and the TF binding intensity was 230.
“TTGTGTTCTTATCAAATTATTAAGATTTTAGGTGAG (protein concentration 10 nM)” gave a TF binding intensity of 133.
Sequence “TGGACTAACTCCATTGCCTTTGTATACATTGGTTTC (protein concentration 10 nM)” has a TF binding intensity of 102.
“ACTGCGCGCAGGGCCTGCAGCGGCAGCTGGACTGGG (protein concentration 10 nM)” was tested, and the TF binding intensity was 120.
In the case of “TCTTTATCTGTCAGTACCACACTGTCTATTCTCCCA (protein concentration 1 nM)”, the TF binding intensity is reported as 502.
In the case of “GACATTTCGAGTAAGTGCGGTATACCAGTTAAAAAT (protein concentration 1 nM)”, the TF binding intensity is reported as 479.
